According to the supplement of paper PMC8728848:
About 410 targets per protein were measured; listed, in parts, are those with the strongest signals and a random draw of the rest.

Key:
Experiment in all cases: glycan array binding signal (z-score within array); higher = stronger binding
Settings in all cases: glycan notation: IUPAC condensed, linker removed
[1] = target: Fuc(a1-2)Gal(b1-3)GalNAc
In short: (§1)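 Columns mapping to the same glycan were averaged after glycan names were converted to IUPAC-condensed notation. The data come from 3228 arrays in the Consortium for Functional Glycomics database, limited to those with an available protein sequence. Binding is reported as a within-array Z-score averaged across arrays of one protein sequence and across linkers.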

[2] = target: Fuc(a1-2)Gal(b1-3)GlcNAc(b1-3)[Neu5Ac(a2-6)Gal(b1-4)GlcNAc(b1-6)]Gal(b1-4)Glc
In short: as §1

[3] = target: Fuc(a1-2)Gal(b1-3)GlcNAc6S
In short: as §1

[4] = target: Fuc(a1-2)Gal(b1-3)[Fuc(a1-4)]GlcNAc(b1-2)Man(a1-3)[Fuc(a1-2)Gal(b1-3)[Fuc(a1-4)]GlcNAc(b1-2)Man(a1-6)]Man(b1-4)GlcNAc(b1-4)[Fuc(a1-6)]GlcNAc(b1-4)[Fuc(a1-6)]GlcNAc
In short: as §1

[5] = target: Fuc(a1-2)Gal(b1-3)[Fuc(a1-4)]GlcNAc(b1-3)[Gal(b1-4)GlcNAc(b1-6)]Gal(b1-4)Glc
In short: as §1

[6] = target: Fuc(a1-2)[Gal(a1-3)]Gal(b1-3)GlcNAc(b1-2)Man(a1-3)[Fuc(a1-2)[Gal(a1-3)]Gal(b1-3)GlcNAc(b1-2)Man(a1-6)]Man(b1-4)GlcNAc(b1-4)GlcNAc
In short: as §1

[7] = target: Fuc(a1-2)[Gal(a1-3)]Gal(b1-3)GlcNAc(b1-2)Man(a1-3)[Fuc(a1-2)[Gal(a1-3)]Gal(b1-3)GlcNAc(b1-2)Man(a1-6)]Man(b1-4)GlcNAc(b1-4)[Fuc(a1-6)]GlcNAc
In short: as §1

[8] = target: Fuc(a1-2)[Gal(a1-3)]Gal(b1-3)GlcNAc(b1-3)GalNAc
In short: as §1

[9] = target: Fuc(a1-2)[Gal(a1-3)]Gal(b1-4)GlcNAc(b1-2)Man(a1-3)[Fuc(a1-2)[Gal(a1-3)]Gal(b1-4)GlcNAc(b1-2)Man(a1-6)]Man(b1-4)GlcNAc(b1-4)[Fuc(a1-6)]GlcNAc
In short: as §1

[10] = target: Fuc(a1-2)[GalNAc(a1-3)]Gal
In short: as §1

[11] = target: Fuc(a1-2)[GalNAc(a1-3)]Gal(b1-3)GlcNAc(b1-3)GalNAc
In short: as §1

[12] = target: Fuc(a1-2)[GalNAc(a1-4)]Gal(b1-4)GlcNAc
In short: as §1

[13] = target: Fuc(a1-3)[Gal(b1-4)]Glc6S
In short: as §1

[14] = target: Gal(a1-3)Gal(b1-4)GlcNAc
In short: as §1

[15] = target: Gal(b1-3)GalNAc(b1-3)Gal
In short: as §1

[16] = target: Gal(b1-3)[Fuc(a1-4)]GlcNAc(b1-2)Man(a1-3)[Gal(b1-3)[Fuc(a1-4)]GlcNAc(b1-2)Man(a1-6)]Man(b1-4)GlcNAc(b1-4)[Fuc(a1-6)]GlcNAc
In short: as §1

[17] = target: Gal(b1-4)GlcNAc(b1-3)Gal(b1-4)GlcNAc(b1-3)Gal(b1-4)GlcNAc(b1-2)Man(a1-3)[Gal(b1-4)GlcNAc(b1-3)Gal(b1-4)GlcNAc(b1-3)Gal(b1-4)GlcNAc(b1-2)Man(a1-6)]Man(b1-4)GlcNAc(b1-4)GlcNAc
In short: as §1

[18] = target: Gal(b1-4)GlcNAc(b1-3)Gal(b1-4)GlcNAc(b1-3)Gal(b1-4)GlcNAc(b1-2)[Gal(b1-4)GlcNAc(b1-3)Gal(b1-4)GlcNAc(b1-3)Gal(b1-4)GlcNAc(b1-6)]Man(a1-6)[Gal(b1-4)GlcNAc(b1-3)Gal(b1-4)GlcNAc(b1-3)Gal(b1-4)GlcNAc(b1-2)Man(a1-3)]Man(b1-4)GlcNAc(b1-4)[Fuc(a1-6)]GlcNAc
In short: as §1

[19] = target: Gal(b1-4)GlcNAc(b1-3)Gal(b1-4)GlcNAc(b1-3)Gal(b1-4)GlcNAc(b1-3)Gal(b1-4)GlcNAc(b1-2)Man(a1-3)[Gal(b1-4)GlcNAc(b1-3)Gal(b1-4)GlcNAc(b1-3)Gal(b1-4)GlcNAc(b1-3)Gal(b1-4)GlcNAc(b1-2)Man(a1-6)]Man(b1-4)GlcNAc(b1-4)GlcNAc
In short: as §1

[20] = target: Gal(b1-4)GlcNAc(b1-3)Gal(b1-4)GlcNAc(b1-3)Gal(b1-4)GlcNAc(b1-3)Gal(b1-4)GlcNAc(b1-2)[Gal(b1-4)GlcNAc(b1-3)Gal(b1-4)GlcNAc(b1-3)Gal(b1-4)GlcNAc(b1-3)Gal(b1-4)GlcNAc(b1-6)]Man(a1-6)[Gal(b1-4)GlcNAc(b1-3)Gal(b1-4)GlcNAc(b1-3)Gal(b1-4)GlcNAc(b1-3)Gal(b1-4)GlcNAc(b1-2)Man(a1-3)]Man(b1-4)GlcNAc(b1-4)[Fuc(a1-6)]GlcNAc
In short: as §1

[21] = target: Gal(b1-4)GlcNAc(b1-3)Gal(b1-4)GlcNAc(b1-6)[Gal(b1-3)]GalNAc
In short: as §1

[22] = target: Gal(b1-4)GlcNAc(b1-3)Gal(b1-4)[Fuc(a1-3)]GlcNAc(b1-3)Gal(b1-4)[Fuc(a1-3)]GlcNAc
In short: as §1

[23] = target: Gal(b1-4)GlcNAc(b1-6)GalNAc
In short: as §1

[24] = target: Gal3S(b1-4)[Fuc(a1-3)]Glc6S
In short: as §1

[25] = target: Gal6S(b1-4)GlcNAc
In short: as §1

[26] = target: GalNAc(b1-3)Gal(a1-4)Gal(b1-4)GlcNAc(b1-3)Gal(b1-4)Glc
In short: as §1

[27] = target: GlcNAc(a1-4)Gal(b1-4)GalNAc
In short: as §1

[28] = target: GlcNAc(a1-6)Gal(b1-4)GlcNAc
In short: as §1

[29] = target: GlcNAc(b1-2)Man(a1-3)[GlcNAc(b1-2)Man(a1-6)]Man(b1-4)GlcNAc(b1-4)[Fuc(a1-6)]GlcNAc
In short: as §1

[30] = target: GlcNAc(b1-3)Gal(b1-4)GlcNAc(b1-3)Gal(b1-4)GlcNAc(b1-3)Gal(b1-4)GlcNAc(b1-3)Gal(b1-4)GlcNAc(b1-2)Man(a1-3)[GlcNAc(b1-3)Gal(b1-4)GlcNAc(b1-3)Gal(b1-4)GlcNAc(b1-3)Gal(b1-4)GlcNAc(b1-3)Gal(b1-4)GlcNAc(b1-2)Man(a1-6)]Man(b1-4)GlcNAc(b1-4)[Fuc(a1-6)]GlcNAc
In short: as §1

[31] = target: GlcNAc(b1-4)Gal(b1-4)GlcNAc
In short: as §1

[32] = target: GlcNAc(b1-4)GlcNAc(b1-4)GlcNAc(b1-4)GlcNAc(b1-4)GlcNAc
In short: as §1

[33] = target: Man(a1-2)Man(a1-6)[Man(a1-3)]Man(a1-6)[Man(a1-2)Man(a1-2)Man(a1-3)]Man
In short: as §1

[34] = target: Man(a1-3)[Man(a1-6)]Man(a1-6)[Man(a1-3)]Man
In short: as §1

[35] = target: Neu5Ac(a2-3)Gal(b1-3)GalNAc
In short: as §1

[36] = target: Neu5Ac(a2-3)Gal(b1-3)GalNAc6S
In short: as §1

[37] = target: Neu5Ac(a2-3)Gal(b1-3)GlcNAc(b1-6)GalNAc
In short: as §1

[38] = target: Neu5Ac(a2-3)Gal(b1-4)GlcNAc(b1-6)[Neu5Ac(a2-3)Gal(b1-3)]GalNAc
In short: as §1

[39] = target: Neu5Ac(a2-3)Gal6S(b1-4)[Fuc(a1-3)]GlcNAc
In short: as §1

[40] = target: Neu5Ac(a2-6)Gal(b1-4)GlcNAc(b1-2)Man(a1-6)[GlcNAc(b1-2)Man(a1-3)]Man(b1-4)GlcNAc(b1-4)GlcNAc
In short: as §1

[41] = target: Neu5Ac(a2-6)Gal(b1-4)GlcNAc(b1-6)[Gal(b1-3)]GalNAc
In short: as §1

[42] = target: Neu5Ac(a2-8)Neu5Ac(a2-3)Gal(b1-3)GalNAc(b1-4)[Neu5Ac(a2-8)Neu5Ac(a2-3)]Gal(b1-4)Glc
In short: as §1

[43] = target: Neu5Ac9Ac(a2-3)Gal(b1-3)GlcNAc
In short: as §1

[44] = target: Neu5Ac9Ac(a2-6)Gal(b1-4)GlcNAc
In short: as §1

[45] = target: Neu5Gc(a2-3)Gal(b1-3)[Fuc(a1-4)]GlcNAc
In short: as §1

[46] = target: Neu5Gc(a2-8)Neu5Gc(a2-6)Gal(b1-4)GlcNAc
In short: as §1

B1: EUL D1A (Oryza sativa) (protein)
chain: MFGFGHHHNQAPAAPSDPNQIFKIFCRANENYCLTVRDSAVVLAPVNPKDEHQHWFKDMRFSTKVKDGEGMPAFALVNKATGLAVKHSLGQSHPVKLVPFNPEYEDASVLWTESKDVGKGFRCIRMVNNTRLNLDAFHGDKDHGGVRDGTTVVLWEWCKGDNQSWKILPWGPEAHSSSPGAATACTIGGVPVHTVRVFSAAGEDYCLTVRNGTACLAPKNPRDDYQHWIKDMRHSNKIRDEEGYPAFALVNKVTGEAIKHSTGQGHPVKLVPYNPEYQDESVLWTESKDVGKGFRCIRMVNNIYLNFDAFHGDKDHGGIHDGTEIVLWKWCEGDNQRWKILPWILEQKLISEEDLNSAVDHHHHHH
glycan array binding signal (z-score) [1]: -0.934
glycan array binding signal (z-score) [2]: -0.444
glycan array binding signal (z-score) [3]: 0.203
glycan array binding signal (z-score) [4]: 2.92
glycan array binding signal (z-score) [5]: 1.23
glycan array binding signal (z-score) [6]: 0.066
glycan array binding signal (z-score) [7]: -1.06
glycan array binding signal (z-score) [8]: -0.79
glycan array binding signal (z-score) [9]: 0.315
glycan array binding signal (z-score) [10]: -0.299
glycan array binding signal (z-score) [11]: 0.318
glycan array binding signal (z-score) [12]: -0.759
glycan array binding signal (z-score) [13]: 1.6
glycan array binding signal (z-score) [14]: -0.8
glycan array binding signal (z-score) [15]: -0.437
glycan array binding signal (z-score) [16]: 0.658
glycan array binding signal (z-score) [17]: 2.18
glycan array binding signal (z-score) [18]: 2.54
glycan array binding signal (z-score) [19]: 2.32
glycan array binding signal (z-score) [20]: 2.71
glycan array binding signal (z-score) [21]: 2.71
glycan array binding signal (z-score) [22]: -0.649
glycan array binding signal (z-score) [23]: 0.031
glycan array binding signal (z-score) [24]: 2.51
glycan array binding signal (z-score) [25]: -0.407
glycan array binding signal (z-score) [26]: -0.333
glycan array binding signal (z-score) [27]: -0.573
glycan array binding signal (z-score) [28]: 2.67
glycan array binding signal (z-score) [29]: 2.33
glycan array binding signal (z-score) [30]: 1.58
glycan array binding signal (z-score) [31]: -1.13
glycan array binding signal (z-score) [32]: 0.586
glycan array binding signal (z-score) [33]: 2.83
glycan array binding signal (z-score) [34]: -0.067
glycan array binding signal (z-score) [35]: -0.87
glycan array binding signal (z-score) [36]: 2.32
glycan array binding signal (z-score) [37]: -1.15
glycan array binding signal (z-score) [38]: 2.69
glycan array binding signal (z-score) [39]: -0.714
glycan array binding signal (z-score) [40]: 1.83
glycan array binding signal (z-score) [41]: -0.319
glycan array binding signal (z-score) [42]: 0.293
glycan array binding signal (z-score) [43]: -0.59
glycan array binding signal (z-score) [44]: -0.088
glycan array binding signal (z-score) [45]: 0.008
glycan array binding signal (z-score) [46]: -0.137
